# Screens: PubChem, several laboratories
# Mtb UGM inh – M. tuberculosis UGM enzyme inhibitors, primary screen, biochemical, fluorescence polarization, single point | UDP-galactopyranose mutase (Mycobacterium tuberculosis (strain ATCC 25618 / H37Rv)), … | purified UGM, fluorescence polarization probe displacement | inhibition, % at 10 µM | 320,000 tested, 0.06% active | AID 504406, 2011; in the data active means inhibition above about 10%, passing the limit was not always enough
# PrP UTR inh – inhibition of PrP 5' UTR reporter expression; cell-based PrP 5' UTR mRNA reporter, plate reader; inhibition, % (test concentration not listed); 340,000 tested, 0.35% active; AID 488862, 2010; in the data active means inhibition above about 52%; further: 0 = median of the neutral control wells
# SSB-PriA inh – inhibitors of Klebsiella pneumoniae PriA binding to SSB C-terminal tail, primary screen, biochemical, AlphaScreen. AlphaScreen SSBct-PriA binding, biotinylated peptide. 430,000 tested, 0.6% active. PriA–SSB C-terminal tail interaction (Klebsiella pneumoniae). inhibition, % at 33 µM; in the data active means inhibition mostly above about 37%, no sharp cut-off; inactive means mostly below about 20%;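 further: plate controls were negative control peptide for no effect and reference peptide for full effect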
# FadD28 FP inh – inhibitors of FadD28 bisubstrate probe binding, primary screen, biochemical, fluorescence polarization, single point | Mycobacterium tuberculosis FadD28 fatty-acid-AMP ligase | inhibition, % at 12.5 µM | 360,000 tested, 0.22% active | AID 588549, 2011; in the data active means inhibition above about 8.5%, passing the limit was not always enough
# Rv3671c protease – Rv3671c serine protease inhibitors, primary screen, biochemical, fluorescence polarization, M. tuberculosis H37Rv | 320,000 tested, 0.048% active | inhibition, % at 5.96 µM | P9WHR9; in the data active means inhibition above about 38%;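 further: extracellular domain of Rv3671c used as enzyme; 0% = enzyme with DMSO and 100% = no enzyme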
# PrPC surface inh – inhibitors of human cell surface prion protein PrPC, primary screen, cell-based, TR-FRET. TR-FRET read-out. Major prion protein (Homo sapiens), P04156. 370,000 tested, 0.43% active. inhibition, % at 13.8 µM; in the data active means inhibition above about 24%; further: 0% = median of the test wells and 100% = reference compound wells
# PrPC TRFRET cf – confirmation of inhibitors of cell surface human prion protein, confirmation, cell-based, TR-FRET. shares compounds with PrPC surface inh. cell surface PrPC level. inhibition, % at 13.8 µM. 1,500 tested, 65% active; in the data active means inhibition above about 25%
# LD9 tox – cytotoxicity in LD9 cells, cytotoxicity control for cell surface PrPc inhibitor project, cell-based, luminescence, high throughput; shares compounds with PrPC surface inh; luminescence viability; inhibition, % at 13.8 µM; 1,500 tested, 29% active; AID 743201, 2013; in the data active means inhibition above about 9.5%
# * marks the source's active call; other numbers are inactive results; / = no result shown; + = active, no number. Compounds with a hit are over-represented: about 1.2% of the library has one in this group of screens.
SMILES,Mtb UGM inh,PrP UTR inh,SSB-PriA inh,FadD28 FP inh,Rv3671c protease,PrPC surface inh,PrPC TRFRET cf,LD9 tox
N#CC(C(=O)Oc1ccccc1)=C1Nc2ccccc2-c2ccccc21,/,/,-15,/,/,/,/,/
O=C(Nc1ccc(Br)c2ccccc12)c1ccc2ccccc2c1O,-1,-32,2,-3,7,35*,64*,21*
CC(C)c1ccc(CNC(=O)c2n[nH]nc2-c2cccc(Cl)c2)cc1,/,/,-7,/,/,/,/,/
CCC1(C)Cc2ccccc2-c2[nH]c(=S)[nH]c(=O)c21 (centres undefined),1,-19,2,1,1,90*,120*,-8
O=C(Nc1nc2ccc3ccccc3c2s1)c1ccc(S(=O)(=O)N2CCc3ccccc3C2)cc1,/,/,-1,/,/,/,/,/
Cc1nnsc1C(=O)N1CCC(CNC(=O)C(=O)Nc2cc3c4c(c2)[C@H](C)C(=O)N4CCC3)CC1,/,/,-6,/,/,/,/,/
Cn1c(C(F)(F)F)nn(CCNS(=O)(=O)C2CC2)c1=O,/,/,-7,/,/,/,/,/
Cc1ccc2c(c1)[C@H]1[C@H](CO2)[C@H](c2ccccc2)[C@]2(C)C(=O)Nc3cc(F)c(F)cc3C(=O)N12,-3,-5,8,-6,-47,29*,19,-6
C=C1C(=O)O[C@@H]2C[C@@H](C)[C@@H]3C=CC(=O)[C@@]3(C)[C@@H](OC(C)=O)[C@H]12,1,/,-19,/,17,95*,104*,34*
Cc1ccc(C2C(C#N)=C(N)SC(N)=C2C#N)cc1,/,-26,1,-5,/,91*,86*,1
C#CCOCCOCCOCCNc1nc(N2CCOCC2)nc(N2CCN(C(=O)[C@H](Cc3cc4ccccc4[nH]3)n3cc([C@@H](N)C(C)CC)nn3)CC2)n1 (some centres undefined),-1,-19,1,-4,7,0,/,/
CSCCC(Nc1ncnc2ccc(Br)cc12)C(=O)O (centres undefined),1,-32,5,-5,-5,42*,104*,-1
COc1ccccc1CCNc1ccc2nnc(CCNC(=O)c3ccc(C)cc3)n2n1,/,/,-20,/,/,/,/,/
COc1cccc(NC(=O)CCSc2ccc3ccccc3n2)c1,6,-28,-15,1,3,68*,84*,-7
COc1ccc(-c2nc3ccccc3n2CCOc2ccccc2)cc1OC,/,/,1,/,/,/,/,/
CCCOc1ccc(/C(O)=C2\C(=O)C(=O)N(c3ccccn3)C2c2ccccc2F)cc1C (centres undefined),1,7,/,0,-6,44*,89*,-3
COc1ccc(N(C)S(=O)(=O)c2cccc(C(=O)OC(C(=O)Nc3cc(C)cc(C)c3)c3ccccc3)c2)cc1 (centres undefined),3,-23,-3,-1,-111,26*,16,-2
O=C(Nc1cccc(-c2nc3ccccc3[nH]2)c1)c1cccc(NC(=O)c2ccco2)c1,-1,-11,4,17*,-138,37*,-6,18*
Cc1cc2cc(CNC(=O)c3cccc(Br)c3)ccc2n1C,/,/,-3,/,/,/,/,/
Cc1ccc(N)cc1S(N)(=O)=O,/,/,-14,/,/,/,/,/
COc1ccc(S(=O)(=O)N(CC(C)C)C2CCS(=O)(=O)C2)cc1 (centres undefined),/,/,12,/,/,/,/,/
N#Cc1c(N2CCSCC2)nsc1-c1ccccc1Cl,1,-20,-16,0,/,27*,23,-7
Oc1ccc(CSCc2ccccc2)c2cccnc12,/,/,10,/,/,/,/,/
NC(=O)c1oc2ccccc2c1NC(=O)C1CCN(S(=O)(=O)c2ccc(F)cc2)CC1,/,/,6,/,/,/,/,/
Fc1cccc2sc(Nc3nc4c(F)cccc4s3)nc12,2,-29,-7,0,-4,37*,70*,-5
SMILES,Mtb UGM inh,PrP UTR inh,SSB-PriA inh,FadD28 FP inh,Rv3671c protease,PrPC surface inh,PrPC TRFRET cf,LD9 tox
Cc1cccc2sc(NC(=O)c3cc(S(=O)(=O)N(C)C)ccc3N3CCCC3)nc12,-1,-10,-9,-3,5,50*,31*,-10
CCOc1ccccc1N=C1SCC(C)N1C(=O)C1CCN(c2ncnc3sc(C)c(C)c23)CC1 (centres undefined),/,-19,0,-2,/,40*,56*,-7
C=COC(=O)CSc1nc(-c2cccs2)ccc1C#N,1,-109,-4,-1,-7,6,/,/
CCOCc1nc(N)nc(N)c1-c1cccc(Cl)c1,/,/,/,-1,/,26*,-2,2
CCOc1cccc2sc(N(C[C@H]3CCCO3)C(=O)c3ccc(F)cc3F)nc12,/,/,0,/,/,/,/,/
COc1cccc(N2CCN(c3nc(-c4ccccc4C)cc(=O)[nH]3)CC2)c1,1,-3,21,-2,/,31*,33*,14*
N#CCCSc1ncnc2c1oc1ccccc12,2,-14,-6,-5,-4,55*,47*,-5
N#Cc1ccccc1OCCCN1CCC(Cc2ccccc2)CC1,-7,-19,-5,-1,3,26*,4,10*
O=C(NC1CCCCN(Cc2cccc(C(F)(F)F)c2)C1=O)c1ccc(COc2ccccc2)cc1 (centres undefined),/,/,/,/,/,26*,25*,5
O=C(CCC(=O)OCC(=O)c1ccccc1)Nc1ccc2ccccc2c1,/,/,4,/,/,/,/,/
OC[C@@H]1CN(Cc2ccc(Cl)cc2)C[C@H](n2cnc3c(NC4CCC4)ncnc32)O1,/,/,/,-3,/,26*,23,-6
CCCN1CCCc2cc(CCNC(=O)c3ccc(F)c(F)c3)ccc21,/,/,45,/,/,/,/,/
CC1(C)NC(=O)N(CC(O)COc2ccc(-c3ccc(C#N)cc3)cc2)C1=O (centres undefined),1,-3,-20,0,-15,30*,14,9
O=C(NCc1ccc2c(c1)OCO2)Nc1cccc(Cl)c1,1,-34,-20,-1,-11,13,/,/
O[C@@H]1[C@@H](O)C=C2CCN3Cc4cc5c(cc4[C@H]1C23)OCO5 (some centres undefined),0,-66,-16,1,11,89*,92*,28*
